Screens as filed in PubChem.
An excerpt weighted towards active compounds, which were near 1.8% of everything screened.
NRP1-CendR mod: NRP-1/CendR interaction modulation. O14786. FAM-RPARPAR peptide binding to NRP-1, fluorescence polarization. inhibition, % at 25 µM. actives 0.85% (n = 360,000);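 active = inhibition or corrected inhibition above about 18%, plus a signal ratio from 0.5 to 1.5, limit read from the data, passing the limit was not always enough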
Target sequence (O14786 whole entry, looked up): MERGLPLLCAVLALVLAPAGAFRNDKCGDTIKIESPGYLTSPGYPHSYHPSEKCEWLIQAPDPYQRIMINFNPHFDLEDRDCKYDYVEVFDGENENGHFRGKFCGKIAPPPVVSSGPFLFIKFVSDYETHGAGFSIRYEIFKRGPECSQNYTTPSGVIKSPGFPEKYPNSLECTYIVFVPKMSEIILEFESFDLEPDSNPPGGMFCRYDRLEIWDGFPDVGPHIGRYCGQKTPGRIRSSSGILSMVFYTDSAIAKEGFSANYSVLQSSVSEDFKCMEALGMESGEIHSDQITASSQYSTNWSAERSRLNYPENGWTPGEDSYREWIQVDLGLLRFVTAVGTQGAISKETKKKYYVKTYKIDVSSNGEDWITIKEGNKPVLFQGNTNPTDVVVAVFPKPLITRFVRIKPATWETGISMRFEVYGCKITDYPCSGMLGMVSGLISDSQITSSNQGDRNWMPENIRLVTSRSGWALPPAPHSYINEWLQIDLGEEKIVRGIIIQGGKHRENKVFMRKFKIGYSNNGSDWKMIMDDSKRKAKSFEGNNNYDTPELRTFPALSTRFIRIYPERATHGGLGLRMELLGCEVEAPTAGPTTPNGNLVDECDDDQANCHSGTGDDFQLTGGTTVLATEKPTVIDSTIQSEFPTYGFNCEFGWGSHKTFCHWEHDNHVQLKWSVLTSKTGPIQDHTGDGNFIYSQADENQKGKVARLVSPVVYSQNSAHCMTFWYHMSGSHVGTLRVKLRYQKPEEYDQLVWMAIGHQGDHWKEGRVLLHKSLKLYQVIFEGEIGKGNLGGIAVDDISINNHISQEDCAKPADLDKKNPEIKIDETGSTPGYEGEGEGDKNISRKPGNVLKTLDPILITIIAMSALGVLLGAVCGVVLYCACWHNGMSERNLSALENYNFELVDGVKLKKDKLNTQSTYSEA
MIN6 prolif: induces beta-cell replication in MIN6 cells; MIN6 cells proliferation, ATPlite luminescence, 48 h; cells starved in 0.2% serum; 100% = growth in 10% serum; proliferation, % at 10 µM; actives 0.29% (n = 330,000);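 active = compounds whose signal lies at least 3.5 SD above the mean of all wells on their plate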;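 note: 0% = DMSO-treated cells in low-serum medium and 100% = 10% serum control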
A3G deaminase: blocks human APOBEC3G single-stranded DNA deamination | recombinant A3G, ssDNA deamination FAM/TAMRA fluorescence | inhibition, % at 20 µM | actives 0.28% (n = 330,000) | AID 493012;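 active = inhibition of at least 40% at 20 µM, with no more than 30% in the related APOBEC3A deaminase screen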;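 note: plate controls were DMSO wells with A3G for no effect and wells lacking A3G enzyme for full effect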
A3A deaminase: blocks human APOBEC3A ssDNA deamination; P31941; recombinant A3A, FAM/TAMRA ssDNA deamination fluorescence; inhibition, % at 20 µM; actives 0.41% (n = 330,000); AID 493011;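 active = at least 40% inhibition at 20 µM here, with at most 30% in a related deaminase screen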;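 note: plate controls were A3A with DMSO for no effect and wells lacking A3A enzyme for full effect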
VLA-4 inh: inhibition in a human VLA-4 binding assay. VLA-4 expressing cells, ligand binding flow cytometry. inhibition, % (about 7 µM as worked out from the volumes in the protocol). actives 0.2% (n = 330,000); in the data active = inhibition above about 50%
APOBEC3A confirm: confirmation of human APOBEC3A DNA deaminase inhibitors. shares compounds with A3A deaminase. recombinant A3A, ssDNA deaminase UDG fluorescence assay. inhibition, % at 20 µM. actives 63% (n = 1,400). AID 493151;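 active = inhibition reaching a set limit, 80% of the first screen's cutoff, at 20 µM in any replicate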;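 note: plate controls were DMSO wells with A3A for no effect and wells lacking A3A enzyme for full effect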
UDG A3A counter: inhibits UDG, flagging false APOBEC3A inhibitors; shares compounds with A3A deaminase; inhibition, % at 20 µM; 1,000 tested, under 10 active; UDG counterscreen, FAM/TAMRA uracil oligo fluorescence; AID 504714; call rule not given here
The depositor's hits bear a star; . = no result shown; + = active, no number; ! = not active in a repeat.

SMILES	NRP1-CendR mod	MIN6 prolif	A3G deaminase	A3A deaminase	VLA-4 inh	APOBEC3A confirm	UDG A3A counter
COc1ccc(N2C(=O)CC(Sc3n[nH]c(-c4cccc(C)c4)n3)C2=O)cc1 (centres undefined)	5	-4	34	-4	8	.	.
COc1ccc(CCCc2nnc(SCC(=O)Nc3ccc(OC)cc3)o2)cc1	3	0	16	45*	-2	71*	6
CCCc1n(CC(O)COC2CCCCC2)c2ccccc2[n+]1C (centres undefined)	12	-4	13	56*	-4	76*	1
Cc1ccc(S(=O)(=O)N2CCCN(C(=O)CNC(=O)c3cccc(C)c3)CC2)cc1	-1	-4	-6	1	6	.	.
Cc1ccc(CN2CC(N3CCCCC3)CS2(=O)=O)cc1 (centres undefined)	12	.	.	.	.	.	.
CN(CC(=O)OCC(=O)NC1CCCC1)S(=O)(=O)c1ccc(Cl)cc1	7	-4	9	5	7	.	.
Cc1cc(C)cc(N2C(=O)CC(n3nc(C)cc3C)C2=O)c1 (centres undefined)	4	-3	-2	1	-2	.	.
COc1ccc(N(CC(=O)Nc2cccc(C)c2)S(=O)(=O)c2ccc(C)cc2)cc1OC	-5	-2	-4	-7	10	.	.
COCCn1nnnc1C(c1ccc(OC)cc1OC)N1CCN(c2ccccc2)CC1 (centres undefined)	-8	-2	-2	-2	0	.	.
CC(=O)Nc1ccc(NC(=O)CNC(=O)c2sc3ccccc3c2Cl)cc1	0	2	-7	-1	-6	.	.
c1ccc2[nH]c(-c3ccnc4ccccc34)nc2c1	3	1	-1	98*!	0	10	.
CC#CCN(Cc1ccco1)C(=O)C1CCC(=O)N(CCc2cccc(F)c2)C1 (centres undefined)	-6	.	.	.	.	.	.
CC1CC(OCC(O)C[N+]2(C)CCOCC2)CC(C)(C)C1 (centres undefined)	1	-2	18	62*	-2	69*	4
CC[n+]1ccc(C)c2cc(P(=O)(c3ccccc3)c3ccccc3)ccc21	-4	-1	26	63*	1	+	4
CC(C)C(NC(=O)c1ccccc1F)C(=O)NCCCn1ccnc1 (centres undefined)	-4	2	5	2	-11	.	.
CC(C)(C)c1cc(C(=O)NNC(=O)Nc2cccc(Cl)c2)n(Cc2ccccc2)n1	6	-5	-7	0	2	.	.
CN(CC(=O)Nc1ccc(F)c(F)c1F)C(=O)C1CSC2(C)CCC(=O)N12 (centres undefined)	12	1	-7	-2	9	.	.
O=C(Cn1c2[n+](c3ccc(C(F)(F)F)cc31)CCCCC2)Nc1ccccc1	-10	0	23	60*	13	62*	-2
COc1ccc(-c2csc(N(CCCN(C)C)C(=O)c3ccccc3F)n2)cc1	2	-3	-9	48*	4	-6	-1
Cc1cccc2nc3ccccc3cc12	7	0	-3	1	6	.	.
Cc1cc2c(cc1C)[n+](C)cn2CC(O)COCc1ccccc1 (centres undefined)	12	-5	8	41*	12	25	.
C/C=C(/C)C(=O)Nc1cccc(C2=NOC3(C2)C[C@@H](C(N)=O)N(C(=O)[C@H]2CCC(=O)N2)C3)c1 (some centres undefined)	3	4	4	0	-21	.	.
COc1ccccc1N1CCN(C(=O)CNC(=O)c2ccc(Cl)cc2Cl)CC1	15	0	-5	0	-19	.	.
S=C(NCCc1ccccc1)Nc1ccccc1Cl	-4	0	-6	5	11	.	.
Cc1cccc(C)c1NC(=O)CNC(=O)CN1C(=O)NC2(CCc3ccccc32)C1=O (centres undefined)	-8	1	-2	19	-6	.	.
SMILES	NRP1-CendR mod	MIN6 prolif	A3G deaminase	A3A deaminase	VLA-4 inh	APOBEC3A confirm	UDG A3A counter
COc1ccc(NC(=O)COC(=O)c2cc(Cl)ccc2O)cc1S(=O)(=O)N1CCCCC1	0	-2	-2	3	31	.	.
CC(C)[N+](C)(C)CC#CC(O)(c1ccccc1)c1ccccc1	10	3	26	65*	21	73*	-3
NC(=O)C1(Nc2ccc(C(=O)O)cc2)CCCC1	1	.	.	.	.	.	.
O=C(O)c1cc(Cl)c(Cl)cc1C(=O)N(Cc1ccccc1)Cc1ccccc1	14	-2	-4	-4	-16	.	.
CCC1CCCCN1C(=O)COc1ccccc1NC(C)=O (centres undefined)	-4	-2	11	41*	-12	3	.
CCN1C(=NCCc2c[nH]c3ccccc23)N[C@@H](c2ccccc2)[C@H](C(=O)OC)[C@H]1C	-6	1	4	51*	-2	45*	-2
O=S(=O)(O)c1cc(O)c2ccc(Nc3ccccc3)cc2c1	-4	.	.	.	.	.	.
CCc1ccc(NC(=O)c2ccc(-n3cncn3)c([N+](=O)[O-])c2)cc1	2	0	15	41*	2	5	.
Cc1ccc(N(C)C(=O)n2cnc3ccccc32)cc1	13	-1	-6	52*	1	-1	-3
CCCCc1nnc(NC(=O)c2cccc(S(=O)(=O)N3CCN(C)CC3)c2)s1	22	0	21	58*	-8	20	.
CC1(C(=O)NS(=O)(=O)Cc2ccccc2C(F)(F)F)CCN1C(=O)Cc1ccsc1 (centres undefined)	-9	.	.	.	.	.	.
COc1ccc(/C=N/NC(=O)CN(Cc2ccccc2)S(=O)(=O)c2ccc3c(c2)OCCO3)cc1	5	0	-7	-2	11	.	.
C=CCn1c(SCc2nc3sc(C(=O)O)c(C)c3c(=O)[nH]2)nnc1-c1ccc(C(C)(C)C)cc1	-79	-1	-1	40*	5	30	-1
CC(C)(C)NC(=O)Cn1nc(C(F)(F)F)c2c1CCCC2	-3	-1	-4	0	19	.	.
C[n+]1cn(CC(O)COCc2ccccc2)c2ccccc21 (centres undefined)	-1	-2	13	56*	1	77*	4
NC(=O)C1CCN(c2nc3c(S(=O)(=O)c4ccccc4)nnn3c3ccccc23)CC1	4	-4	-8	-8	5	.	.
Cc1ccc2c(c1)N(C)/C(=C/c1cccc[n+]1C)S2	-3	-5	23	67*	-221	91*	1
C[N+]1(CCCCCCC(=O)/C=N/O)CCCCCC1	-2	-1	27	42*	-5	61*	0
O=C(NC1CCCCC1)c1ccccc1NC(=S)NC(=O)C1CC1	-12	1	-4	-2	1	.	.
